Screening results as filed in PubChem.
FBW7 activator: activators of human E3 ligase FBW7; Q969H0; AlphaScreen FBW7–phospho-cyclin E peptide binding, activator screen; normalized activity (activation), % at 26.1 µM; hit rate 0.13% among 650,000; AID 1259310; in the data active = normalized activity above about 1.9%;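 also: purified mutant Fbw7 with reduced substrate affinity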
Target sequence (Q969H0 whole entry, looked up): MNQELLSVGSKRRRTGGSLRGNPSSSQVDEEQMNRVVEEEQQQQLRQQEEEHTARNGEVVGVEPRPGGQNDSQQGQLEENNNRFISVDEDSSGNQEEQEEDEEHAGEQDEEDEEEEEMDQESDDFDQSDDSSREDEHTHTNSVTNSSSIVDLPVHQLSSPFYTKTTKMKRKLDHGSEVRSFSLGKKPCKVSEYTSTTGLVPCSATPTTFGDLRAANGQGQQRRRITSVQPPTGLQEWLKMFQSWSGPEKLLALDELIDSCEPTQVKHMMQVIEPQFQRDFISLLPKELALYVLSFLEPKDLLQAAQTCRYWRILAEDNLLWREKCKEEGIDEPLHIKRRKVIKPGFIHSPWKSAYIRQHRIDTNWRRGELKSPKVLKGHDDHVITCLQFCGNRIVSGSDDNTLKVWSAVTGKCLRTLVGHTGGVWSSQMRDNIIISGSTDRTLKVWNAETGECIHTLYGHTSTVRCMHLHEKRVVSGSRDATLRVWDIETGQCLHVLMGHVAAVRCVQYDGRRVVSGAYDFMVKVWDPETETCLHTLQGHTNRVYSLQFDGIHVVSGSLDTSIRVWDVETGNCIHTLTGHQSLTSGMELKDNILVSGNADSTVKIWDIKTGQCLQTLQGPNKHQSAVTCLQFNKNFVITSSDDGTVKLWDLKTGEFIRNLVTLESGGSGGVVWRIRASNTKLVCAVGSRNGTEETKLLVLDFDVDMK
MITF inh: human MITF inhibition, primary screen; O75030; AlphaScreen MITF homodimerization, bead proximity signal; inhibition, % at 2.6 µM; hit rate 0.91% among 650,000; in the data active = inhibition above about 50%
TEAD-YAP inh: TEAD-YAP interaction inhibition; HEK-TIYL cells, TEAD-Gal4/YAP UAS-luciferase luminescence; inhibition, % at 9.12 µM; hit rate 1.4% among 640,000; AID 1259422; in the data active = inhibition above about 32%
GPR151 activ: human GPR151 activation; Q8TDV0; PathHunter beta-arrestin GPR151 cells, luminescence; activation, % at 11.2 µM; hit rate 1% among 650,000; in the data active = activation above about 4.9%
MITF inh conf: human MITF inhibition, confirmation | AID 1259372 | hit rate 16% among 4,700 | inhibition, % at 2.6 µM | shares compounds with MITF inh | AlphaScreen MITF homodimerization, biotin/His-MITF beads;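 active = inhibition above a cutoff derived from the DMSO control wells, cut at about 28% in these data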;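 also: inhibitors lower the bead chemiluminescence by keeping MITF from dimerizing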
AS interf DR: counter-screen: compounds optically interfering with AlphaScreen. shares compounds with MITF inh. AlphaScreen optical interference counterscreen, cell-free. IC50, µM. hit rate 6% among 480; call rule not given here
AS interf ctr: counter-screen: compounds optically interfering with AlphaScreen; LysRS AlphaScreen counterscreen, signal interference, triplicate; shares compounds with MITF inh; hit rate 7.6% among 4,700; inhibition, % at 2.6 µM; AID 1259376;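 active = inhibition above a cutoff derived from the DMSO control wells, cut at about 30% in these data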
Numbers stand for hits; n = inactive; x = no result shown; ! = a repeat was not active. Compounds with a hit are over-represented: about 3.4% of the library has one in this group of screens.

SMILES	FBW7 activator	MITF inh	TEAD-YAP inh	GPR151 activ	MITF inh conf	AS interf ctr	others
COc1cccc(CN(CCN(C)C)C(=O)c2nn(CC3CC3)c3cc(-c4cn[nH]c4)ccc23)c1	n	n	n	n	x	x
CN1CCN(Cc2cccc(F)c2)CC1	n	n	n	n	x	x
COc1cccc(NC(=O)Cn2c[n+]([N-][N+](=O)[O-])cn2)c1	n	n	n	n	x	x
COc1cc(CN2CCN(C(C)C)CC2)cc(OC)c1O	n	71.5	n	n	n	n
CCOC(=O)C1C2NC(=S)N(c3ccc(Br)cc3)C1(C)Oc1ccc(OC)cc12 (stereo not given)	n	n	62.7	n	x	x
Cc1nc2ccc(Cl)cc2c(=O)n1-c1ccc(Br)cc1	n	n	n	n	x	x
CCC(C)N1CCN(Cc2cc(OC)c(O)c(OC)c2)CC1 (stereo not given)	n	67.6	n	n	n	n
COc1ccc(-n2c(=S)[nH]c3ccccc3c2=O)cc1	n	n	n	n	x	x
CCN(CC(=O)Nc1ccc(Br)cc1)CC(=O)Nc1ccc(C#N)c(Cl)c1	n	85.3	n	n	n	n
O=C(COc1ccccc1)N1CCN(Cc2ccccn2)CC1	n	77.9	n	n	n	n
CCc1ccc(CN2CCN(Cc3cccc(Cl)c3)CC2)cc1	n	63.6	n	n	n	n
C[n+]1ccc(-c2cc[n+](C)cc2)cc1	n	64.7	n	n	n	n
CCC(COC(=O)NC)NC(=O)Oc1cccc(C)c1 (stereo not given)	n	n	n	n	x	x
CCc1nnc(NC(=O)CCc2nc(C3=CCN(C)CC3)no2)s1	n	58.3	n	n	59.7	39.0
COc1ccc(CN2CCN(C(=O)COc3ccccc3)CC2)cc1OC	n	n	n	n	x	x
O=[N+]([O-])c1cc2c(cc1CNCCc1ccccc1)OCO2	n	n	n	n	x	x
Cc1cccc(CN2CCN(C(=O)COc3ccc(Cl)cc3)CC2)c1	n	n	n	n	x	x
COc1ccc(N2CCN(Cc3ccccc3[N+](=O)[O-])CC2)cc1	n	56.6	n	n	x	x
CC(C)CCN1CCN2C(=O)CN(C)C(=O)[C@H]2C1	n	n	n	n	x	x
CCOC(=O)C1C2NC(=S)N(c3cccc(Cl)c3)C1(C)Oc1c(OC)cccc12 (stereo not given)	n	51.7	n	n	34.2	n	AS interf DR=n
COc1ccc(CC2NCCc3cc(OC)c(OC)cc32)cc1OC (stereo not given)	n	84.0	n	n	100.7	n	AS interf DR=3.42
Fc1ccc(CN2CCN(Cc3cccc(Cl)c3)CC2)cc1	n	68.2	n	n	n	n
O=[N+]([O-])c1cccc(CN2CCN(c3ccc(F)cc3)CC2)c1	n	n	n	n	x	x
CCOC(=O)C1C2NC(=S)N(c3ccccc3OC)C1(C)Oc1c(OCC)cccc12 (stereo not given)	n	n	n	n	x	x
COc1cccc(CCNCc2cc(OC)cc(OC)c2)c1	n	55.3	n	n	n	n
SMILES	FBW7 activator	MITF inh	TEAD-YAP inh	GPR151 activ	MITF inh conf	AS interf ctr	others
CN1C(=O)NC(=O)/C(=C/c2cccs2)C1=O	n	n	n	n	x	x
COc1ccc(CNCCc2ccc(OC)c(OC)c2)cc1Br	n	n	n	n	x	x
O=[N+]([O-])c1ccccc1CN1CCN(Cc2ccccc2F)CC1	n	66.9	n	n	n	n
O=[N+]([O-])c1ccc(N2CCN(Cc3cc(F)ccc3F)CC2)cc1	n	57.6	n	n	n	n
COc1cccc(CN2CCN(Cc3ccccc3Cl)CC2)c1	n	85.7	n	n	n	n
CN1CC=C(c2noc(CCC(=O)Nc3nc4ccccc4s3)n2)CC1	n	n	n	n	x	x
Cn1cccc1CN1CCN(C(=O)COc2ccccc2)CC1	n	52.9	n	n	n	n
CSc1ccc(CN2CCN(Cc3ccccc3Br)CC2)cc1	n	75.0	n	n	n	n
c1ccc(CN2CCN(c3ccccc3)CC2)cc1	n	n	n	n	x	x
Cc1cccc(OCCNc2ccc([N+](=O)[O-])c3cccnc23)c1	n	n	n	n	x	x
COc1ccc(NC(=O)C(Cl)(Cl)Cl)cc1	n	n	n	n	x	x
Fc1cccc(CN2CCN(Cc3cccc(F)c3)CC2)c1	n	67.7	n	n	n	n
COc1cc(Br)c([N+](=O)[O-])cc1[N+](=O)[O-]	n	n	43.1	n	x	x
CCc1ccccc1NC(=O)CCc1nc(C2=CCN(C)CC2)no1	n	n	n	n	x	x
CC(C)N1CCN(Cc2ccccc2[N+](=O)[O-])CC1	n	62.9	n	n	n	n
COc1ccc(CCNCc2ccc(C)o2)cc1	n	n	n	n	x	x
c1ccc(CN2CCN(C3CCCCC3)CC2)cc1	n	75.0	n	n	n	n
CCN(CC(=O)Nc1ccc(C#N)c(Cl)c1)CC(=O)Nc1c(F)cccc1F	n	n	n	n	x	x
Cc1cccc(N2CCN(CC(=O)Nc3ccc(Cl)cc3C(=O)c3ccccc3Br)CC2)c1	n	n	n	n	x	x
CCOC(=O)C1C2NC(=S)N(c3ccc(Cl)cc3)C1(C)Oc1ccc(Br)cc12 (stereo not given)	n	n	53.9	n	x	x
COc1cc(CN2CCN(c3ccccc3)CC2)cc(OC)c1O	n	n	n	n	x	x
CCN1CCN(c2ccc(NC(=S)NC(C)=O)cc2Cl)CC1	n	n	43.3	n	x	x
COc1ccc(CN2CCN(Cc3ccc(C)cc3)CC2)cc1Br	n	53.4	n	n	n	n
COc1ccc(CN2CCN(C(=O)Cc3ccccc3)CC2)cc1Br	n	52.8	n	n	n	n
COc1ccc(CN2CCN(Cc3cccc(Br)c3)CC2)cc1Br	n	76.3	n	n	n	n
SMILES	FBW7 activator	MITF inh	TEAD-YAP inh	GPR151 activ	MITF inh conf	AS interf ctr	others
CSc1ccc(CN2CCN(Cc3ccc(Br)cc3)CC2)cc1	n	78.2	n	n	n	n
O=NN1CC2CC(C1)c1cccc(=O)n1C2 (stereo not given)	n	n	n	n	x	x
Cc1cccc(CN2CCN(C(=O)COc3ccccc3)CC2)c1	n	53.1	n	n	n	n
Cc1nc2ccc(P(=O)(O)O)cc2s1	n	55.1	n	n	n	40.1
COc1cccc(CCNC2C3CC4CC(C3)CC2C4)c1 (stereo not given)	n	n	n	n	x	x
Cn1ccnc1C1(O)CC2CCC(C1)N2CC(=O)N1c2ccccc2Sc2ccccc21 (stereo not given)	n	n	n	n	x	x
COc1ccc(Cl)cc1NC(=O)CN1C(=O)CN=C(c2ccccc2)c2ccccc21	n	n	n	n	x	x
COc1ccc(N2CCN(Cc3ccc(F)cc3F)CC2)cc1	n	56.2	n	n	x	x
CN(C)CCN(C)Cc1c[nH]c2ccccc12	n	63.6	n	n	n	n
Fc1cccc(CN2CCN(c3ccc(Cl)cc3)CC2)c1	n	n	n	n	x	x
CCOc1ccc(NC(=O)CN2C(=O)C(C)N=C(c3ccccc3)c3ccccc32)cc1 (stereo not given)	n	n	n	n	x	x
COc1ccc(CCNCc2cccnc2)cc1OC	n	69.8	n	n	n	n
CC(=O)Nc1ccc2c(COC(=O)C(O)(c3ccccc3)c3ccccc3)cc(=O)oc2c1	n	n	n	n	x	x
